# In the library only some 2.2% were active in any assay of this set; here they are far more common.
# NOD2-RIPK2 inh = blocks binding of human NOD2 to RIPK2; O43353; CHO BLA complementation NOD2-RIPK2, CCF4 ratio; inhibition, % at 4.98 µM; hit rate 0.38% among 360,000; in the data active = inhibition above about 21%;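 note: 0% = vehicle only and 100% = reference blocker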
# Target sequence (O43353 whole entry, looked up): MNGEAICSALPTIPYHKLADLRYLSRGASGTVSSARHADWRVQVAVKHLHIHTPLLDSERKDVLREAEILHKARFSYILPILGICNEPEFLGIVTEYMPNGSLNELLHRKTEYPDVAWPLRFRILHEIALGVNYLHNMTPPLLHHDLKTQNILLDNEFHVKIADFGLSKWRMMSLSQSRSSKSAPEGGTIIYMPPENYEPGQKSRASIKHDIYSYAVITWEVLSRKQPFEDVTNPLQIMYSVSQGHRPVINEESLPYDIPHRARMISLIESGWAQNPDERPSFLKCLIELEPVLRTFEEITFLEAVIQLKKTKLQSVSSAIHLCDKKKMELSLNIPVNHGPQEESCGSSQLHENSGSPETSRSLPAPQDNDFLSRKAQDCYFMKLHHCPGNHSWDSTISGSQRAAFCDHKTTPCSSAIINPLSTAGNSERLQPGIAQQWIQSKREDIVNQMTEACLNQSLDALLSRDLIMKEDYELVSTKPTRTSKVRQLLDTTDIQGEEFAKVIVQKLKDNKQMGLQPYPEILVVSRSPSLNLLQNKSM
# TLR4 MyD88 comp = blocks binding of human TLR4 to MyD88 | HeLa CL3-4 TLR4/MyD88 BLA complementation, FRET ratio | inhibition, % at 8.4 µM | hit rate 0.18% among 200,000; in the data active = inhibition above about 25%;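 note: 0% = vehicle and 100% = reference inhibitor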
# TLR9-MyD88 block = inhibitors of human TLR9-MyD88 binding; Q9NR96+Q99836; inhibition, % at 4.98 µM; hit rate 0.21% among 340,000; CHO BLA complementation TLR9-MyD88, CCF4 FRET ratio;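 active = inhibition above the mean over all tested compounds plus 3 SD, cut at about 21% in these data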;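 note: 0% = DMSO only wells and 100% = clavulanate BLA inhibitor control wells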
# TMEM16A inh = blocks the mouse calcium-activated chloride channel TMEM16A. Q8BHY3. HEK293 TMEM16A/YFP iodide influx fluorescence, ionomycin. normalized B-score (activity score, 25-100; higher = stronger inhibition) at 10 µM. hit rate 1.2% among 310,000. AID 588511;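 active = ratio plate-corrected score three or more library SD toward inhibition, starting fluorescence score within five deviations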;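 note: score derived from kinetic fluorescence span divided by baseline fluorescence per well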
# ANO1 activ = activates or potentiates the mouse TMEM16A chloride channel; HEK293 TMEM16A/YFP-H148Q/I152L, iodide quench fluorescence; active compounds read low; B-score at 10 µM; hit rate 0.3% among 340,000;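 active = fluorescence-ratio B-score plate-corrected deviation score at least 3 library SD below zero, with starting fluorescence score within 5 deviations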;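 note: channel opened by trigger with iodide after compound preincubation; score built on the fluorescence ratio of max minus min over baseline; more negative score means more quench and so TMEM16A activation or potentiation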
# GRK2 aptamer HTS = blocks RNA aptamer binding to human GRK2 | inhibition of aptamer binding, % at 10 µM | P25098 | hit rate 0.59% among 330,000 | bead flow cytometry, FAM-aptamer displacement from GRK2;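 active = inhibition of aptamer binding above 40%, roughly 3 SD of noise, on plates passing a quality check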;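 note: median bead fluorescence of bound FAM aptamer so fluorescent compounds give negative values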
# TMEM16A reconf = re-confirmation of mouse TMEM16A chloride channel inhibitors; shares compounds with TMEM16A inh; HEK293 TMEM16A/YFP-H148Q, iodide quench fluorescence; ionomycin added to raise cell calcium; inhibition, % at 10 µM; hit rate 39% among 2,300; AID 652189;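 active = mean duplicate percent inhibition, scaled so buffer wells are 0 and the reference blocker 100, over three buffer SD above buffer mean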
# HEK293 Ca mobil = calcium mobilization counter-screen hit for TMEM16A inhibitor series; shares compounds with TMEM16A inh; TMEM16A/YFP HEK293, Fluo4 calcium mobilization; calcium response (% of ionomycin), % at 10 µM; hit rate 2% among 2,300; AID 652231;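 active = duplicate-averaged calcium signal over 20% of the ionomycin maximum, relative to buffer baseline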;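 note: each well's signal is peak minus trough fluorescence divided by its pre-addition baseline; 0% = buffer wells and 100% = ionomycin wells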
# YFP-HEK293 quench = parental YFP-HEK293 iodide quench counter-screen activity | ionomycin | 2,300 tested, under 10 active | shares compounds with TMEM16A inh | YFP ratio F(max-min)/F0 at 10 µM;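 active = yellow fluorescent protein signal ratio exceeding the buffer control mean by over 5 SD of those controls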;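 note: ratio is mean of duplicate wells from kinetic YFP trace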
# ClC-1 inh = blocks the rat ClC-1 voltage-dependent chloride channel. shares compounds with TMEM16A inh. CHO ClC-1-YFP, iodide influx fluorescence quench; iodide control reads 0, buffer control 100. ratio percent, % at 10 µM. 2,300 tested, under 10 active;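 active = duplicate-mean ratio percent above the mean of iodide-only control wells, which defines zero, plus 5 of their SD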;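 note: higher percent means stronger block of ClC-1 iodide influx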
# The depositor's hits bear a star; i = inactive; . = no result shown.
SMILES,NOD2-RIPK2 inh,TLR4 MyD88 comp,TLR9-MyD88 block,TMEM16A inh,ANO1 activ,GRK2 aptamer HTS,TMEM16A reconf,HEK293 Ca mobil,YFP-HEK293 quench,ClC-1 inh
CCN(CC(=O)Nc1c(F)cccc1F)C(=O)COc1ccc2c(c1)CCC2,-0.6,.,-5.5,i,i,0.0,.,.,.,.
CCN(CC)S(=O)(=O)c1ccc(NC(=O)Nc2cccc(C(F)(F)F)c2)cc1,-8.0,-3.4,2.9,100*,i,16.0,43.5%*,i,-1.25,-9.5
C(/C=C/c1ccccc1)=N/N1CCN(c2ccccc2)CC1,7.2,7.2,-6.8,25*,i,0.0,i,i,-0.93,-11.5
Cc1cccc(C)c1NC(=O)C1(C)CN(S(C)(=O)=O)CC(=O)N1CCc1ccccc1F (centres undefined),-5.0,.,.,.,.,.,.,.,.,.
COc1cccc(C(=O)Nc2cccc(-c3nnc(-c4ccco4)o3)c2)c1,-3.1,-1.5,3.5,25*,i,0.0,23.0%*,i,-0.875,-3.0
Cc1ccc2nc(SCC(=O)c3ccc(Cl)s3)[nH]c2c1,6.2,14.0,6.5,i,i,0.0,.,.,.,.
Clc1cccc(-c2nnc(SCc3nc4ccccc4[nH]3)n2Cc2ccco2)c1,0.6,1.6,3.0,i,i,0.0,.,.,.,.
CN(C)c1ccc(-c2c(-c3ccc4c(c3)OCO4)noc2-c2ccsc2)cn1,-11.2,.,0.1,i,i,0.0,.,.,.,.
O=C(CSc1nccn1Cc1ccccc1)Nc1nccs1,5.2,7.5,-2.4,25*,i,0.0,i,i,-1.02,-11.5
CCc1nn(CC(=O)NCCCN2CCN(C)CC2)c(=O)c2cc3sccc3n12,1.7,.,-8.4,i,i,5.0,.,.,.,.
CCOC(=O)C1=C(C)NC2=C(C(=O)C(C(=O)OC)C(C)C2)C1c1ccc(OC)c(O)c1 (centres undefined),-8.5,6.6,-10.5,25*,i,7.0,i,i,-0.852,-0.5
CCOC(=O)c1ccc(NC(=S)N2CCN(C)CC2)cc1,3.7,.,0.8,25*,i,1.0,i,i,-0.837,-0.5
Cc1c(C(=O)Nc2ccc(Oc3ccccc3)cc2)sc2nc3n(c(=O)c12)CCC3,-9.5,-7.0,-13.1,100*,i,0.0,i,i,-1.16,-18.5
CN(C)CCCN(C(=O)CCS(=O)(=O)c1ccccc1)c1nc2cc3c(cc2s1)OCO3,5.6,.,-12.5,i,i,16.0,.,.,.,.
COc1ccccc1CNS(=O)(=O)c1cc(C(=O)NCC2CCCO2)c(Cl)cc1Cl (centres undefined),-13.7,.,-9.8,.,i,1.0,.,.,.,.
Nc1nc2ccc(NC(=O)c3ccco3)cc2s1,0.7,.,-11.8,i,i,0.0,.,.,.,.
Cc1ccc(-c2nc(NCc3ccco3)c3ccccc3n2)cc1,-12.7,-2.3,7.6,i,i,0.0,.,.,.,.
O=C(COc1ccc(F)cc1)Nc1nc(-c2cccnc2)cs1,0.7,.,8.2,.,.,.,.,.,.,.
COC(=O)CN1C(=O)CSc2ccc(S(=O)(=O)N3CCC(C)CC3)cc21,1.0,.,.,.,.,.,.,.,.,.
CCCCOc1nc2ccccc2nc1NS(=O)(=O)c1ccc(F)cc1,-5.8,.,-15.9,25*,i,0.0,i,i,-0.987,-11.0
Cc1ccc(S(=O)(=O)N2C[C@H]3C(=O)C[C@@H](c4ccccc4)N(S(C)(=O)=O)[C@H]3C[C@H]2c2ccccc2)cc1,0.3,.,.,.,.,.,.,.,.,.
CCC(C(=O)NCc1ccco1)N(C(=O)CNS(=O)(=O)c1ccccc1)c1ccc(OC)cc1 (centres undefined),2.7,5.3,7.6,25*,i,0.0,i,i,-0.907,0.0
CN1CCN(C(=O)/C(=C/c2ccccc2)c2ccccc2)CC1,3.3,11.2,0.9,25*,i,1.0,i,i,-0.947,-1.5
COCCCNc1nc2ccccc2nc1NS(=O)(=O)c1cc(Cl)ccc1Cl,-1.4,.,-12.4,25*,i,0.0,16.5%*,i,-0.862,-12.0
Cc1cc(C(=O)COc2ccc(-c3nnco3)cc2)c(C)n1Cc1ccccc1,-2.0,-4.6,0.8,100*,i,0.0,18.0%*,i,-0.839,-16.0
SMILES,NOD2-RIPK2 inh,TLR4 MyD88 comp,TLR9-MyD88 block,TMEM16A inh,ANO1 activ,GRK2 aptamer HTS,TMEM16A reconf,HEK293 Ca mobil,YFP-HEK293 quench,ClC-1 inh
Cc1cc(C)cc(NC(=O)/C=C/c2ccc([N+](=O)[O-])s2)c1,8.7,2.3,-0.8,i,i,0.0,.,.,.,.
O=C(NC(NNc1ccc([N+](=O)[O-])cc1)(C(F)(F)F)C(F)(F)F)c1ccccc1Cl,-0.8,5.3,2.2,i,i,2.0,.,.,.,.
Cc1nc(-c2ccc(S(=O)(=O)Nc3ccc(Br)cc3Cl)s2)cs1,0.1,.,0.4,100*,i,0.0,34.5%*,i,-1.1,-19.5
CC(C)CC(=O)/C(=C/c1ccc(N(C)C)cc1)n1cncn1,5.6,.,8.9,i,i,2.0,.,.,.,.
O=C(C(Cc1ccccc1)NS(=O)(=O)c1cccc2cccnc12)N1CCc2ccccc21 (centres undefined),3.8,1.7,-0.4,i,i,0.0,.,.,.,.
O=C(Nc1ccc(F)cc1)C(c1ccccc1OC(F)(F)F)N1CCN(c2cccc(C(F)(F)F)n2)CC1 (centres undefined),0.7,.,.,.,.,.,.,.,.,.
CC(C#N)Sc1ccc(S(=O)(=O)N2CCCC2)cn1 (centres undefined),-13.8,.,0.5,.,i,1.0,.,.,.,.
Cc1ccc(NC(=O)C2(C)CCN2Cc2cccc3c2OCO3)cc1O (centres undefined),-1.9,.,.,.,.,.,.,.,.,.
NS(=O)(=O)c1cccc(NC(=S)NC(=O)C23CC4CC(CC(C4)C2)C3)c1,-3.7,-14.2,-11.6,i,i,0.0,.,.,.,.
CC(C)(C)OC(=O)N1CCC(c2cc(=O)n3[nH]cc(C(=O)Nc4ccc(F)c(Cl)c4)c3n2)CC1,-4.1,.,7.1,i,i,1.0,.,.,.,.
CCCCC1(C)OC(=O)C(=Cc2ccc(N(C)C)cc2)C(=O)O1 (centres undefined),-4.0,-3.5,-9.0,i,i,0.0,21.5%*,i,-0.883,-12.5

# Bioassay records deposited in PubChem by several laboratories.
